TWEAK Fn14 block – inhibitors of TWEAK-Fn14 interaction signaling; TWEAK-stimulated Fn14 reporter cells, luciferase luminescence, 8 h; inhibition, % at 10 µM; actives 2% (n = 360,000); AID 1159606; in the data active = inhibition above about 50%
TROY signal inh – blocks TROY-dependent signaling in reporter cells; AID 1347056; Q293 LMP1-TROYcd NF-kB luciferase reporter, 4 h; inhibition, % at 10 µM; actives 0.98% (n = 360,000);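 active = compounds whose plate-normalised and pattern-corrected inhibition of the luciferase reporter signal at the single screening dose is 50% or more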
HSP90 inh – HSP90 refolding inhibition in rabbit reticulocyte lysate | luciferase refolding luminescence, 3 h | inhibition, % at 5.6 µM | actives 0.91% (n = 290,000) | AID 1789;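 active = inhibition above the screen-wide mean plus 3 SD, computed separately per campaign, cut at about 16% in these data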;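 note: 0% = DMSO wells and 100% = 60 µM geldanamycin wells; inhibitors lower the luminescence because luciferase stays unfolded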
LGR2 antag – Drosophila LGR2 receptor signaling inhibition | actives 0.35% (n = 380,000) | HEK293 LGR2, CRE-luciferase, bursicon-stimulated, 4 h | AID 720647 | inhibition, % at 9.99 µM;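 active = drop in luminescence signal, shown as inhibition above about 50% in the replicate tests, limit read from the data, passing the limit was not always enough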;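 note: agonist challenge used bursicon conditioned medium at about half maximal strength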
Starred values were filed as active, the others as inactive; ? = inconclusive; . = not tested or not shown. An excerpt weighted towards active compounds, which were near 2.2% of everything screened.

SMILES	TWEAK Fn14 block	TROY signal inh	HSP90 inh	LGR2 antag
Cn1nnnc1Sc1ncnc2scc(Br)c12	99*	68*	.	?
Cc1ccccc1-c1cnc2c(c1)C(=O)N([C@H](C)CO)C[C@H](C)[C@@H](CN(C)C(=O)CC1CC1)O2	.	.	.	-1
CC(=O)Oc1c(C)cc(Cl)cc1C(=O)Nc1ccc([N+](=O)[O-])cc1Cl	88*	45	1	-30
COc1ccc(CN(C)C[C@@H]2Oc3ccc(NS(C)(=O)=O)cc3C(=O)N([C@H](C)CO)C[C@@H]2C)cc1	.	.	.	-27
CC(=O)c1cccc(Nc2nc(-c3sc(C)nc3C)cs2)c1	31	21	-2	.
Cc1nc2ccccc2c(=O)n1NC(=O)c1ccc(Cl)cc1	-7	-1	2	7
C[C@@H]1CN([C@H](C)CO)C(=O)c2cc(NS(=O)(=O)c3ccc(Cl)cc3)ccc2O[C@@H]1CN(C)S(=O)(=O)c1cn(C)cn1	.	.	.	0
Oc1ccc(-c2csc(Nc3ccc4c(c3)OCO4)n2)c(O)c1	15	-22	.	-88
N#Cc1ccccc1COc1ccc(/C=C/C(=O)O)cc1	74*	29	12	-15
O=C(/C=C\Nc1ccc2c(c1)OCO2)c1ccc(Cl)s1	53*	16	3	35
NC(=O)c1cc([N+](=O)[O-])ccc1NCc1ccc(N)cc1	84*	67*	.	-13
O=C(OCCN1C(=O)c2cccc3c(N4CCOCC4)ccc(c23)C1=O)c1ccc(Cl)cc1	66*	42	0	-10
C(=C\c1ccccc1)/CN1CCN(C(c2nnnn2-c2ccc3c(c2)OCCO3)C2CC2)CC1 (stereo not given)	58*	22	.	-16
CCOc1cc(-c2c(C#N)c(N)nc3c2CCc2ccccc2-3)ccc1O	75*	14	-1	12
Clc1ccc(OCc2nnc3n2N=C(c2ccc4c(c2)OCCO4)CS3)c(Cl)c1	53*	60*	-1	.
COc1ccccc1NS(=O)(=O)c1cccc(NC(=O)Nc2ccccc2)c1	34	46	1	27
COc1ccc(-c2nn(CCC(=O)O)cc2/C=C/C(=O)O)cc1[N+](=O)[O-]	-3	65*	7	-4
COc1ccccc1NC(=O)N(C)C[C@@H]1Oc2ncc(C#CC(C)C)cc2C(=O)N([C@H](C)CO)C[C@H]1C	.	.	.	-7
COc1ccc2c3c(n(C)c2c1)[C@H](CO)N(C(C)=O)CC31CCN(S(=O)(=O)c2ccccc2)CC1	.	.	.	-1
O=C(CC1CC1)Nc1ccc2c(c1)[C@H]1C[C@H](CC(=O)NC3CCCCC3)O[C@H](CO)[C@H]1O2	.	.	.	17
Cc1nc(Sc2ccccc2)c(C#N)c(C)c1[N+](=O)[O-]	-23	17	7	-6
COc1cc(/C=C2\CCC(C3CCCC3)C2=O)cc(OC)c1OC (stereo not given)	-81	-55	-2	-14
CC1(C)CC(=O)C2=C(C1)NC1=C(C(=O)c3ccccc31)C2c1ccccc1 (stereo not given)	64*	2	-5	.
CSc1ncccc1C(=O)OCC(=O)c1cc(C)n(CC2CCCO2)c1C (stereo not given)	76*	62*	4	5
C[C@@H]1CN([C@@H](C)CO)C(=O)c2c(c3ccccc3n2C)-c2ccccc2CO[C@H]1CN(C)S(=O)(=O)CC(F)(F)F	.	.	.	-13
SMILES	TWEAK Fn14 block	TROY signal inh	HSP90 inh	LGR2 antag
COc1ccc(/C=N/NS(=O)(=O)c2ccc(C)cc2)cc1OC(=O)c1ccc(C)cc1	55*	6	0	.
COc1ccc(CN(C)C[C@H]2OCCCC[C@@H](C)Oc3ccc(NC(=O)Nc4cccc5ccccc45)cc3C(=O)N([C@H](C)CO)C[C@H]2C)cc1	.	.	.	3
CC(=O)OCCCNc1cc(Sc2ccc(C)cc2)c2nonc2c1[N+](=O)[O-]	80*	64*	5	51*
O=C(O)C[C@H]1C[C@@H]2c3cc(NS(=O)(=O)c4ccc(F)cc4)ccc3O[C@@H]2[C@@H](CO)O1	.	.	.	11
C/C=C/c1ccc([C@@H]2[C@H](CO)N(C(C)=O)C23CN(S(C)(=O)=O)C3)cc1	.	.	.	-4
NC(=O)NC(=O)COC(=O)CCCSc1nc2ccccc2s1	61*	39	8	-5
COc1ccc(CCn2c(N)c(C(=O)NCc3ccco3)c3nc4ccccc4nc32)cc1OC	43	35	9	.
COC(=O)c1[nH]c2cccc(Cl)c2c1NC(=O)CN(C)C1CCCCC1	95*	-2	0	.
C[C@@H]1CN([C@@H](C)CO)C(=O)c2cc(NC(=O)Nc3ccccc3)ccc2O[C@H]1CN(C)Cc1ccc(C(=O)O)cc1	.	.	.	3
CCOc1ccc(NC(=O)CN2C(=O)/C(=C3\SC(=S)N(C4CCS(=O)(=O)C4)C3=O)c3ccccc32)cc1 (stereo not given)	5	-4	20*	3
CCn1nc(C)cc1C(=O)NC1CCCc2c1cnn2-c1ccc(C)c(C)c1 (stereo not given)	35	56*	8	1
Cc1cc(C)c(O)c(C(=O)CC2CC(=O)NC(=O)C2)c1	.	.	.	65*

High-throughput results (PubChem)
